Laboratory results from the supplement of paper PMC6555819.

Legend:
Assay in all cases: PBM binding z-score (relative to random genomic background probes); higher = stronger binding; sequences stand for … in GC…GCGATTGACAGCGTAGAATGAAGG
[1] = test system: PPARg:RXRa DBDmut IVT, anti-RXR (DBD mutation: RXRa K156A/R161A, NR concentration 270 nM, RXRa partner concentration 90 nM)
How it was run: (§1)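 Binding z-scores take random background probes as their reference. They come from custom Agilent 4×180K protein-binding microarrays incubated 1 h with ligand-free nuclear receptor dimers, with antibodies against each partner (one per run) detecting binding. Scanned fluorescence was regression-normalized.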

[2] = test system: PPARg:RXRa IVT, anti-PPARg (NR concentration 270 nM, RXRa partner concentration 90 nM)
How it was run: as §1

[3] = test system: PPARg DBDmut:RXRa IVT, anti-PPARg (DBD mutation: PPARg1 K132A/R137A, NR concentration 270 nM, RXRa partner concentration 90 nM)
How it was run: as §1

[4] = test system: PPARg DBDmut IVT, anti-PPARg (DBD mutation: PPARg1 K132A/R137A, NR concentration 270 nM)
How it was run: as §1

[5] = test system: PPARg homodimer (NR concentration 180 nM)
How it was run: as §1

[6] = test system: PXR:RXRa (NR concentration 270 nM, RXRa partner concentration 90 nM)
How it was run: as §1

[7] = test system: PXR homodimer (NR concentration 270 nM)
How it was run: as §1

[8] = test system: RARa:RXR (NR concentration 270 nM, RXRa partner concentration 90 nM)
How it was run: as §1

[9] = test system: RARa homodimer (NR concentration 270 nM)
How it was run: as §1

[10] = test system: RARb:RXRa (NR concentration 270 nM, RXRa partner concentration 90 nM)
How it was run: as §1

[11] = test system: RARb homodimer (NR concentration 270 nM)
How it was run: as §1

[12] = test system: RARg:RXRa (NR concentration 270 nM, RXRa partner concentration 90 nM)
How it was run: as §1

[13] = test system: RARg homodimer (NR concentration 270 nM)
How it was run: as §1

[14] = test system: RXRa DBDmut IVT, anti-RXR (DBD mutation: RXRa K156A/R161A, NR concentration 90 nM)
How it was run: as §1

[15] = test system: RXRa homodimer (NR concentration 180 nM)
How it was run: as §1

[16] = test system: THRa:RXRa (NR concentration 90 nM, RXRa partner concentration 90 nM)
How it was run: as §1

[17] = test system: THRa homodimer (NR concentration 90 nM)
How it was run: as §1

[18] = test system: VDR homodimer (NR concentration 270 nM)
How it was run: as §1

## GCTAGCAGTCCATTTGGGTCACTCAATGACGGGC
[1]
  PBM binding z-score: 0.379
[2]
  PBM binding z-score: 1.16
[3]
  PBM binding z-score: -1.16
[4]
  PBM binding z-score: -1.53
[5]
  PBM binding z-score: 0.032
[6]
  PBM binding z-score: 0.67
[7]
  PBM binding z-score: 0.689
[8]
  PBM binding z-score: 0.82
[9]
  PBM binding z-score: -0.831
[10]
  PBM binding z-score: 0.88
[11]
  PBM binding z-score: 1.54
[12]
  PBM binding z-score: 0.428
[13]
  PBM binding z-score: 0.586
[14]
  PBM binding z-score: 0.506
[15]
  PBM binding z-score: 0.617
[16]
  PBM binding z-score: 1.82
[17]
  PBM binding z-score: 0.507
[18]
  PBM binding z-score: 0.912

## TTACCAAGGTGAAAGGGCGTTGATGCACGCCTTG
[1]
  PBM binding z-score: 1.85
[2]
  PBM binding z-score: 3.87
[3]
  PBM binding z-score: 0.557
[4]
  PBM binding z-score: 0.204
[5]
  PBM binding z-score: 0.404
[6]
  PBM binding z-score: 1.14
[7]
  PBM binding z-score: -0.361
[8]
  PBM binding z-score: 1.94
[9]
  PBM binding z-score: -0.167
[10]
  PBM binding z-score: 1.88
[11]
  PBM binding z-score: 1.2
[12]
  PBM binding z-score: 1.59
[13]
  PBM binding z-score: 0.688
[14]
  PBM binding z-score: -0.264
[15]
  PBM binding z-score: 2.14
[16]
  PBM binding z-score: 1.99
[17]
  PBM binding z-score: 0.369
[18]
  PBM binding z-score: 0.227

## CATACAGGGTCAGCTAGGCCAAAGTAGGGACGGC
[1]
  PBM binding z-score: 0.935
[2]
  PBM binding z-score: 2.57
[3]
  PBM binding z-score: 0.812
[4]
  PBM binding z-score: 0.367
[5]
  PBM binding z-score: 1.48
[6]
  PBM binding z-score: 2.55
[7]
  PBM binding z-score: 0.23
[8]
  PBM binding z-score: 3.25
[9]
  PBM binding z-score: 0.847
[10]
  PBM binding z-score: 4.14
[11]
  PBM binding z-score: 3.27
[12]
  PBM binding z-score: 4.71
[13]
  PBM binding z-score: 5.14
[14]
  PBM binding z-score: 1.49
[15]
  PBM binding z-score: 4.24
[16]
  PBM binding z-score: 3.16
[17]
  PBM binding z-score: 0.87
[18]
  PBM binding z-score: 2.11

## CGTCCAAGGTCAATGCTAGTTCAGTGAAAGCATT
[1]
  PBM binding z-score: 2.97
[2]
  PBM binding z-score: 3.31
[3]
  PBM binding z-score: 1.63
[4]
  PBM binding z-score: 0.145
[5]
  PBM binding z-score: 3.77
[6]
  PBM binding z-score: 5.51
[7]
  PBM binding z-score: 2.79
[8]
  PBM binding z-score: 4.79
[9]
  PBM binding z-score: 0.972
[10]
  PBM binding z-score: 5.1
[11]
  PBM binding z-score: 4.24
[12]
  PBM binding z-score: 6.18
[13]
  PBM binding z-score: 6.17
[14]
  PBM binding z-score: 3.83
[15]
  PBM binding z-score: 4.84
[16]
  PBM binding z-score: 3.91
[17]
  PBM binding z-score: 2.17
[18]
  PBM binding z-score: 3.28

## CGAACTGGGTCATCCAGGACAGTGAATACATTGA
[1]
  PBM binding z-score: 7.33
[2]
  PBM binding z-score: 8.01
[3]
  PBM binding z-score: 5.1
[4]
  PBM binding z-score: 4.27
[5]
  PBM binding z-score: 2.15
[6]
  PBM binding z-score: 2.01
[7]
  PBM binding z-score: 0.0976
[8]
  PBM binding z-score: 3.11
[9]
  PBM binding z-score: 0.785
[10]
  PBM binding z-score: 3.21
[11]
  PBM binding z-score: 2.71
[12]
  PBM binding z-score: 3.55
[13]
  PBM binding z-score: 3.7
[14]
  PBM binding z-score: 1.35
[15]
  PBM binding z-score: 2.99
[16]
  PBM binding z-score: 3.48
[17]
  PBM binding z-score: 1.25
[18]
  PBM binding z-score: 1.8

## TCTAGTTGGTAACGGAGGTCACACACGACGGGTA
[1]
  PBM binding z-score: 1.63
[2]
  PBM binding z-score: 2.76
[3]
  PBM binding z-score: 0.969
[4]
  PBM binding z-score: 0.885
[5]
  PBM binding z-score: 2.11
[6]
  PBM binding z-score: 3.99
[7]
  PBM binding z-score: 1.46
[8]
  PBM binding z-score: 4.04
[9]
  PBM binding z-score: 1.83
[10]
  PBM binding z-score: 3.27
[11]
  PBM binding z-score: 4.04
[12]
  PBM binding z-score: 3.79
[13]
  PBM binding z-score: 3.14
[14]
  PBM binding z-score: 0.917
[15]
  PBM binding z-score: 4.14
[16]
  PBM binding z-score: 3.54
[17]
  PBM binding z-score: 2.41
[18]
  PBM binding z-score: 2.47

## ATATGTAGGTTATCGGGTCATGCAGTTTGCGCAT
[1]
  PBM binding z-score: 7.6
[2]
  PBM binding z-score: 7.68
[3]
  PBM binding z-score: 2.17
[4]
  PBM binding z-score: 1.66
[5]
  PBM binding z-score: 2.79
[6]
  PBM binding z-score: 3.47
[7]
  PBM binding z-score: 2.99
[8]
  PBM binding z-score: 4.11
[9]
  PBM binding z-score: 1.09
[10]
  PBM binding z-score: 2.55
[11]
  PBM binding z-score: 3.1
[12]
  PBM binding z-score: 3.43
[13]
  PBM binding z-score: 2.66
[14]
  PBM binding z-score: 0.921
[15]
  PBM binding z-score: 3.76
[16]
  PBM binding z-score: 3.54
[17]
  PBM binding z-score: 3.02
[18]
  PBM binding z-score: 3

## TCTAGTTGGTCAAAGGTCACATACTCGAAATGCG
[1]
  PBM binding z-score: 3.45
[2]
  PBM binding z-score: 6.25
[3]
  PBM binding z-score: 1.46
[4]
  PBM binding z-score: 1.64
[5]
  PBM binding z-score: 5.02
[6]
  PBM binding z-score: 5.59
[7]
  PBM binding z-score: 1.83
[8]
  PBM binding z-score: 7.12
[9]
  PBM binding z-score: 3.51
[10]
  PBM binding z-score: 4.83
[11]
  PBM binding z-score: 5.18
[12]
  PBM binding z-score: 6.93
[13]
  PBM binding z-score: 6.01
[14]
  PBM binding z-score: 1.65
[15]
  PBM binding z-score: 7.86
[16]
  PBM binding z-score: 3.89
[17]
  PBM binding z-score: 1.76
[18]
  PBM binding z-score: 2.75
